Laboratory results as given in PubChem BioAssay (NCI).
Values joined by “and” are separate entries in the source; they are usually repeats but may differ in a detail not shown here. Equal values may be shown once. This is part of a sample that, as a whole, favours compounds with a hit. Of some 79,000 tested, about 15% had one in any assay. Active and inactive are the calls of the source. No stated cut-off is given here; in the data, active means growth inhibition above about 70%; inactive means the rest.

Legend:
[1] = NCI Yeast Anticancer Drug Screen. Data for the rad50 strain (AID 155);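 further: 0% = growth of vehicle-only cultures of the same strain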; conditions: S. cerevisiae rad50 strain growth inhibition, hits give high values
How it was run: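 Vehicle-treated cultures provide the reference for the growth inhibition reported for compound-exposed, repair-deficient yeast.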

[2] = NCI Yeast Anticancer Drug Screen. Data for the mec2-1 strain (AID 157); conditions: S. cerevisiae mec2-1 strain, hits give high values
How it was run: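 Cells of the genetically defined mec2-1 yeast strain are incubated with test compound. Inhibition of growth is calculated against vehicle-treated controls.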

[3] = NCI Yeast Anticancer Drug Screen. Data for the sgs1 mgt1 strain (AID 161);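 further: 0% = growth of cultures given vehicle only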; conditions: S. cerevisiae sgs1 mgt1 strain, hits give high values
How it was run: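 Inhibition of yeast growth, normalised to vehicle-treated controls, is reported for a strain bearing genetic alterations in DNA damage repair.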

[4] = NCI Yeast Anticancer Drug Screen. Data for the cln2 rad14 strain (AID 165);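 further: 0% = growth equal to vehicle treated cultures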; conditions: S. cerevisiae cln2 rad14 strain, hits give high values
How it was run: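 The screen exposed genetically defined yeast (cln2 rad14) to test compounds and scored growth inhibition relative to vehicle-treated controls.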

[5] = NCI Yeast Anticancer Drug Screen. Data for the bub3 strain (AID 167); conditions: S. cerevisiae bub3 mutant strain, hits give high values
How it was run: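 Mutant yeast screening strain plus compound; vehicle-treated cultures serve as the 0% inhibition reference.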

[6] = NCI Yeast Anticancer Drug Screen. Data for the mlh1 rad18 strain (AID 175); conditions: S. cerevisiae mlh1 rad18 strain growth inhibition, hits give high values
How it was run: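 Compound-treated yeast growth, normalised to vehicle controls. Strain bears defined DNA repair mutations.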

[7] = at 5.0 µM (retest, dose inferred, filed as 0.5)
[8] = at 50.0 µM (retest, dose inferred, filed as 5.0)

Measured: growth inhibition

COc1ccc(/C=C/[N+](=O)[O-])c(OC)c1OC
active: [1]; at 50.0 µM 84.5% | [2]; at 50.0 µM 92.5% | [3]; [8] 100% | [3]; at 50.0 µM 93.2% | [4]; [8] 99% | [5]; [8] 99% | [5]; at 50.0 µM 91.8% | [6]; at 50.0 µM 87.8%
inactive: [1]; [7] 43% | [1]; [8] 50% | [2]; [7] 52% | [2]; [8] 55% | [3]; [7] 48% | [4]; [7] 50% | [4]; at 50.0 µM 54% | [5]; [7] 69% | [6]; [7] 39% | [6]; [8] 48%

[Cl][Pt+2][Cl].[NH-]C1CCCC2CCC[N-]C12 (configuration not stated)
inactive: [1]; [7] 34% | [1]; at 50.0 µM 20.6% | [2]; [7] 24% | [2]; at 50.0 µM 60.4% | [3]; [7] 55% | [3]; at 50.0 µM 57.8% | [4]; [7] 50% | [4]; at 50.0 µM 34% | [5]; [7] 52% | [5]; at 50.0 µM 38.5% | [6]; [7] 18%
active: [1]; [8] 97% | [2]; [8] 77% | [3]; [8] 98% | [4]; [8] 86% | [5]; [8] 84% | [6]; [8] 97% | [6]; at 50.0 µM 76.1%

CC(=O)C1CCC2C3CCC4CC([N+]5(C)CCCCC5)CCC4(C)C3CCC12C (configuration not stated)
active: [1]; at 50.0 µM 82.3% | [2]; [8] 71% | [2]; at 50.0 µM 79.9% | [3]; [8] 87% | [3]; at 50.0 µM 97.5% | [4]; at 50.0 µM 81.1% | [5]; at 50.0 µM 86.5% | [6]; at 50.0 µM 92%
inactive: [1]; [7] 2% | [1]; [8] 29% | [2]; [7] 17% | [3]; [7] 10% | [4]; [7] 8% | [4]; [8] 31% | [5]; [7] 8% | [5]; [8] 64% | [6]; [7] 18% | [6]; [8] 65%

Cc1ccccc1C[As](C)(=O)O
inactive: [1]; [7] -157% | [1]; [8] -140% | [1]; at 50.0 µM 9.95% | [2]; [7] -50% | [2]; [8] -47% | [2]; at 50.0 µM 2.45% | [3]; [7] -64% | [3]; [8] -58% | [3]; at 50.0 µM 0.1% | [4]; [7] -62% | [4]; [8] -58% | [4]; at 50.0 µM 14.8% | [5]; [7] -76% | [5]; [8] -76% | [5]; at 50.0 µM 0.25% | [6]; [7] -147% | [6]; [8] -104% | [6]; at 50.0 µM 0.35%

ClCCN(CCCl)c1ccc(CNCCCNCc2ccc(N(CCCl)CCCl)cc2)cc1
active: [1]; at 50.0 µM 94.7% | [3]; at 50.0 µM 99.1% | [6]; [8] 98% | [6]; at 50.0 µM 99.2%
inactive: [1]; [7] -1% | [1]; [8] 57% | [2]; [7] -13% | [2]; [8] 7% | [2]; at 50.0 µM 49% | [3]; [7] -12% | [3]; [8] 41% | [4]; [7] -2% | [4]; [8] 37% | [4]; at 50.0 µM 14.8% | [5]; [7] -3% | [5]; [8] 38% | [5]; at 50.0 µM 43% | [6]; [7] 4%

CC(C)[O-].CC(C)[O-].[O-]c1cccc2cccnc12.[O-]c1cccc2cccnc12.[Ti+4]
inactive: [1]; [7] 6% | [1]; [8] 6% | [1]; at 50.0 µM 55.5% | [2]; [7] 11% | [2]; [8] 11% | [3]; [7] 4% | [3]; [8] 4% | [3]; at 50.0 µM 37.6% | [4]; [7] 6% | [4]; [8] 6% | [4]; at 50.0 µM 51.8% | [5]; [7] -3% | [5]; [8] -3% | [5]; at 50.0 µM 64.8% | [6]; [7] -24% | [6]; [8] -24% | [6]; at 50.0 µM 58.9%
active: [2]; at 50.0 µM 70.8%

CC(C)COP(=O)(O)OCC(C)C.[Al]
inactive: [1]; [7] -2% | [1]; [8] -11% | [1]; at 50.0 µM 3.45% | [2]; [7] -4% | [2]; [8] -9% | [2]; at 50.0 µM 16.6% | [3]; [7] -5% | [3]; [8] -4% | [3]; at 50.0 µM 3.05% | [4]; [7] -1% | [4]; [8] 3% | [4]; at 50.0 µM -12.1% | [5]; [7] 1% | [5]; [8] 31% | [5]; at 50.0 µM -0.75% | [6]; [7] -2% | [6]; [8] -10% | [6]; at 50.0 µM 18.2%

CCOP(=O)(OCC)/C(C#N)=C/c1cccc(Br)c1
active: [1]; [8] 88% | [1]; at 50.0 µM 88.2% | [2]; [8] 90% | [2]; at 50.0 µM 87.2% | [3]; [8] 94% | [3]; at 50.0 µM 85.3% | [4]; [8] 91% | [4]; at 50.0 µM 72.2% | [5]; [8] 92% | [5]; at 50.0 µM 75.2% | [6]; [8] 94% | [6]; at 50.0 µM 85.8%
inactive: [1]; [7] 19% | [2]; [7] -4% | [3]; [7] 3% | [4]; [7] 24% | [5]; [7] 5% | [6]; [7] -3%

Oc1cc[c]([Hg][Cl])cc1
active: [1]; [7] 99% | [1]; [8] 99% | [1]; at 50.0 µM 99.5% and 100% | [2]; [7] 100% | [2]; [8] 100% | [2]; at 50.0 µM 99.5% and 99.7% | [3]; [7] 100% | [3]; [8] 99% and 100% | [3]; at 50.0 µM 99.1% and 100% | [4]; [7] 99% | [4]; [8] 99% | [4]; at 50.0 µM 98.2% and 99.5% | [5]; [7] 99% and 100% | [5]; [8] 99% and 100% | [5]; at 50.0 µM 99.6% and 99.7% | [6]; [7] 99% | [6]; [8] 99% | [6]; at 50.0 µM 99.2% and 99.3%
